Here are results for 40 compounds from PubChem BioAssay (EPA / NIEHS).

Records with an inconclusive call do not appear. Active and inactive are the calls of the source. Rule for the calls: active = hit-call score of the fitted dose curve at least 0.9, where 1 is the maximum; inconclusive = response in the unintended direction; inactive = score below 0.9.

Nuclear receptor subfamily 4 group A member 2 (Homo sapiens), sequence (P43354 whole entry, looked up): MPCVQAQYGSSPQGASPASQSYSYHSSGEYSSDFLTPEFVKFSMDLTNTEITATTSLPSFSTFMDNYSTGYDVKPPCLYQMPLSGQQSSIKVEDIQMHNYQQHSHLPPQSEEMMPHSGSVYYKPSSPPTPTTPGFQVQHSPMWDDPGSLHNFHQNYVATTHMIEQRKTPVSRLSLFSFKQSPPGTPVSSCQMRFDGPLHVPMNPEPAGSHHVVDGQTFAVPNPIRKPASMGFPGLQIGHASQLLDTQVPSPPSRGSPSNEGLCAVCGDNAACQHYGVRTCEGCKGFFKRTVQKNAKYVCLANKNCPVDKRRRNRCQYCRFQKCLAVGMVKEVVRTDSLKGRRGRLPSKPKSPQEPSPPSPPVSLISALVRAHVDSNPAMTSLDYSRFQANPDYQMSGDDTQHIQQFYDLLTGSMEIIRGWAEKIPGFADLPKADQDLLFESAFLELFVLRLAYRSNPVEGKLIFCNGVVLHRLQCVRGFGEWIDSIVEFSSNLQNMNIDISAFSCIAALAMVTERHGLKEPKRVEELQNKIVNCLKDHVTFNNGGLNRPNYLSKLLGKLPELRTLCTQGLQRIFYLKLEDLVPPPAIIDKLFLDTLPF

This test addresses Nuclear receptor subfamily 4 group A member 2 (Homo sapiens) (UniProt P43354). The test is described as follows: ATG_NURR1_TRANS: Attagene TRANS-FACTORIAL HepG2 Assay for human Nuclear Receptor Related Protein 1 (NURR1) (AID 2282985). The conditions noted are these: HepG2 Attagene TRANS reporter, mRNA readout. The method, then:
ATG_TRANS is a cell-based, multiplexed-readout assay that uses HepG2, a human liver cell line, with measurements taken at 24 hours after chemical dosing in a 24-well plate.ATG_NURR1_TRANS is one of 30 assay component(s) measured or calculated from the ATG_TRANS assay. It is designed to make measurements of mRNA induction, a form of inducible reporter, as detected with fluorescence intensity signals by Reverse transcription polymerase chain reaction (RT-PCR) and Capillary electrophoresis technology.Data from the assay component ATG_NURR1_TRANS was analyzed into 1 assay endpoint. This assay endpoint, ATG_NURR1_TRANS, was analyzed in the positive analysis fitting direction relative to DMSO as the negative control and baseline of activity. Using a type of inducible reporter, measures of mRNA for gain-of-signal activity can be used to understand the reporter gene at the transcription factor-level as they relate to the gene NR4A2. Furthermore, this assay endpoint can be referred to as a primary readout, because this assay has produced multiple assay endpoints where this one serves a reporter gene function. To generalize the intended target to other relatable targets, this assay endpoint is annotated to the nuclear receptor intended target family, where the subfamily is orphan.
Human liver HepG2 cells are transiently transfected with multiple reporter transcription units (MRTUs) in 6-well plates using FuGene 6 reagent (Roche; 3 ml FuGene/1 mg DNA). The MRTU constructs are regulated by a cis-regulating element (promoter). […] A major difference between the CIS and TRANS system is that in CIS activities of endogenous TFs are measured, whereas the TRANS assay evaluates changes in activities of exogenous, chimeric NR-Gal4 proteins. […] At the end of 24 hour incubation, total RNA was isolated using TriZol reagent (Invitrogen). The isolated RNA is then reverse-transcribed using oligo(dT) primer and Mo-MLV reverse transcriptase (Invitrogen) with DNAse I (Ambion) treatment for 30 min. The one-tenth of the produced cDNA was amplified by PCR using Taq DNA polymerase (Invitrogen) and two reporter sequence-specific primers. The PCR products were fluorescently labeled by primer extension with 6-arboxyfluorescein (6-FAM) 5'-labeled reporter sequence-specific primer (2 min at 95 C, 20 s at 68 C and 10 min at 72 C) and these products were digested with 5U of HpaI (New England Biolabs) for 2h at 37 C. The fragments were purified using Qiaquick PCR columns (Qiagen), analyzed on an ABI 3130xL genetic analyzer (Applied Biosystems) with peak positions identified by using a set of X-rhodamine (ROX)-labeled MapMarker1000 molecular weight standards (BioVentures). The raw capillary electrophoresis data was processed using Attagraph software (Attagene).
In general, AC50 refers to the midpoint of the concentration-response curve, whichever way the signal moves. With `CCCCCCCCCCCC(=O)Cl`, the AC50 was 67.6 µM (active).

On to `CCN(CC)c1ccc(N=Nc2ccccc2)cc1`, for which the compound was classed as inactive.

Consider `O=C1C=CC(=O)N1c1ccccc1`, for which the result was inactive.

For the compound `O=C1c2ccccc2C(=O)c2c(Cl)cccc21`, the outcome was inactive.

On to `O=C(O)CCC(F)(F)C(F)(F)C(F)(F)C(F)(F)C(F)(F)C(F)(F)C(F)(F)F`, for which the compound was classed as inactive.

With `Cc1cc(=O)[nH]c(C(C)C)n1`, the compound was called inactive.

Consider `O=S(=O)(O)CCC(F)(F)C(F)(F)C(F)(F)C(F)(F)C(F)(F)C(F)(F)C(F)(F)C(F)(F)F`, for which the outcome was inactive.

For `OCC(F)(F)C(F)(F)C(F)(F)C(F)(F)C(F)(F)C(F)(F)CO`, the compound was called inactive.

On to `Cc1ccc(S(=O)(=O)C(I)I)cc1`, for which the compound was classed as inactive.

Regarding `Cc1cc(C)c(O)c(C(C)(C)C)c1`, the compound was called inactive.

For `C[C@]12CC[C@H]3C(=CCc4cc(O)ccc43)[C@@H]1CCC2=O`, the compound was classed as inactive.

Regarding `FC(F)(F)C(F)(F)C(F)(F)C(F)(F)C(F)(F)C(F)(F)CC[Si](Cl)(Cl)Cl`, the result was inactive.

For the compound `O=C(F)C1(F)C(F)(F)C(F)(F)C(F)(F)C(F)(F)C1(F)F`, the compound was called inactive.

As to `OCCCCl`, the call was inactive.

Consider `O=C(O)C(F)(F)C(F)(F)C(F)(F)C(F)(F)C(F)(F)C(F)(F)C(F)F`, for which the compound was called inactive.

Consider `FC(F)(F)C(F)(F)C(F)(F)C(F)(F)C(F)(F)C(F)(F)C(F)(F)CCI`, for which the call was inactive.

Turning to `COc1ccccc1C=O`, the compound was called inactive.

As to `CCCCC(CC)COC(=O)c1ccc(N(C)C)cc1` (stereo not given), the result was inactive.

Consider `CC(C)OC=O`, for which the call was inactive.

On to `OCC(O)CC(F)(F)C(F)(F)C(F)(F)C(F)(F)C(F)(F)C(F)(F)C(F)(F)C(F)(F)F` (stereo not given), for which the compound was classed as inactive.

As for `O=C(O)CCC(F)(F)C(F)(F)C(F)(F)F`, the call was inactive.

Take `COC(F)(C(F)F)C(F)(F)F` (stereo not given): the compound was called inactive.

In the case of `CN(C)C(C)(C)CO`, the compound was called inactive.

Regarding `NC(=O)C(F)(F)C(F)(F)C(F)(F)C(F)(F)C(F)(F)C(F)(F)C(F)(F)F`, the compound was called inactive.

In the case of `C=C(C)C(=O)OCC(F)(F)C(F)(F)C(F)(F)C(F)F`, the outcome was inactive.

As to `C#CC(O)CCC` (stereo not given), the compound was called inactive.

`CN1CN(C)CN(C)C1`: the call was inactive.

For `OCC(F)(F)C(F)(F)C(F)(F)C(F)(F)C(F)(F)C(F)(F)C(F)(F)C(F)(F)CO`, the result was inactive.

For the compound `NC(O)(C(F)(F)F)C(F)(F)F`, the compound was called inactive.

Consider `COCCOCCC[Si](C)(O[Si](C)(C)C)O[Si](C)(C)C`, for which the outcome was inactive.

On to `C=CC(=O)OCC(F)(F)C(F)(F)C(F)(F)COC(=O)C=C`, for which the result was inactive.

`CCOCN(C(=O)CS(=O)(=O)O)c1c(C)cccc1CC`: the compound was called inactive.

`FC(F)(F)C(F)(F)C(F)(F)CC1CO1` (stereo not given): the call was inactive.

On to `O=S(=O)(Cl)C(F)(F)C(F)(F)C(F)(F)C(F)(F)C(F)(F)C(F)(F)C(F)(F)C(F)(F)F`, for which the call was inactive.

In the case of `O=C(O)C(F)(F)OC(F)(F)C(F)(F)OC(F)(F)C(F)(F)OC(F)(F)F`, the outcome was inactive.

As for `Cc1ccc(O)cn1`, the outcome was inactive.

Consider `NCC(F)(F)C(F)(F)C(F)(F)C(F)(F)C(F)(F)C(F)(F)C(F)(F)C(F)(F)F`, for which the compound was called inactive.

Turning to `CC(C)CC=C(C=O)c1ccccc1`, the outcome was inactive.

Consider `CCOC(OCC)OCC`, for which the outcome was inactive.

In the case of `Cc1ccc2c(c1)OCC(=O)CO2`, the compound was classed as inactive.
